Results taken from PubChem BioAssay (EPA / NIEHS).
Active and inactive are the calls of the source. Rule for the calls: active = hit-call score of the fitted dose curve at least 0.9, where 1 is the maximum; inactive = score below 0.9.

The compounds below were run against Paired box protein Pax-6 (Homo sapiens) (UniProt P26367) (assay: ATG_Pax6_CIS: Attagene CIS-FACTORIAL HepG2 Assay for human Paired Box 6 (PAX6) (AID 2282956)). Settings: HepG2 CIS-FACTORIAL PAX6 reporter transcription, RNA readout; actives raise or lower the signal.
Paired box protein Pax-6 (Homo sapiens), sequence (P26367 whole entry, looked up): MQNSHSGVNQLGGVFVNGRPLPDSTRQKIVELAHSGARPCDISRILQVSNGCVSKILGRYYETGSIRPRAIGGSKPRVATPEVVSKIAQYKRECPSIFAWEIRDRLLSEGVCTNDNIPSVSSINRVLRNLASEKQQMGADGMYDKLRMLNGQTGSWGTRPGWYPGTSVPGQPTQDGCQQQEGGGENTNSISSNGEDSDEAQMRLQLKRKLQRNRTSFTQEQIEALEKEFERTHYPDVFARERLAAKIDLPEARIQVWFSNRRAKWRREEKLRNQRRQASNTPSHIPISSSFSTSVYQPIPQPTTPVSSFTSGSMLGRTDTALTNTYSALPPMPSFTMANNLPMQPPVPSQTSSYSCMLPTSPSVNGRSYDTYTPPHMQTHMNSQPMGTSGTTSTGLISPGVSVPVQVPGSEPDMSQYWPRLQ
Description: ATG_CIS is a cell-based, multiplexed-readout assay that uses HepG2, a human liver cell line, with measurements taken at 24 hours after chemical dosing in a 24-well plate.ATG_Pax6_CIS is one of 52 assay component(s) measured or calculated from the ATG_CIS assay. It is designed to make measurements of mRNA induction, a form of inducible reporter, as detected with fluorescence intensity signals by Reverse transcription polymerase chain reaction (RT-PCR) and Capillary electrophoresis technology.Data from the assay component ATG_Pax6_CIS was analyzed into 1 assay endpoint. This assay endpoint, ATG_Pax6_CIS, was analyzed with bidirectional fitting relative to DMSO as the negative control and baseline of activity. Using a type of inducible reporter, measures of mRNA for gain or loss-of-signal activity can be used to understand the reporter gene at the transcription factor-level as they relate to the gene PAX6. Furthermore, this assay endpoint can be referred to as a primary readout, because this assay has produced multiple assay endpoints where this one serves a reporter gene function. To generalize the intended target to other relatable targets, this assay endpoint is annotated to the dna binding intended target family, where the subfamily is paired box protein.
Human liver HepG2 cells are transiently transfected with multiple reporter transcription units (MRTUs) in 6-well plates using FuGene 6 reagent (Roche; 3 ml FuGene/1 mg DNA). The MRTU constructs are regulated by a cis-regulating element (promoter). […] A major difference between the CIS and TRANS system is that in CIS activities of endogenous TFs are measured, whereas the TRANS assay evaluates changes in activities of exogenous, chimeric NR-Gal4 proteins. […] At the end of 24 hour incubation, total RNA was isolated using TriZol reagent (Invitrogen). The isolated RNA is then reverse-transcribed using oligo(dT) primer and Mo-MLV reverse transcriptase (Invitrogen) with DNAse I (Ambion) treatment for 30 min. The one-tenth of the produced cDNA was amplified by PCR using Taq DNA polymerase (Invitrogen) and two reporter sequence-specific primers. The PCR products were fluorescently labeled by primer extension with 6-arboxyfluorescein (6-FAM) 5'-labeled reporter sequence-specific primer (2 min at 95 C, 20 s at 68 C and 10 min at 72 C) and these products were digested with 5U of HpaI (New England Biolabs) for 2h at 37 C. The fragments were purified using Qiaquick PCR columns (Qiagen), analyzed on an ABI 3130xL genetic analyzer (Applied Biosystems) with peak positions identified by using a set of X-rhodamine (ROX)-labeled MapMarker1000 molecular weight standards (BioVentures). The raw capillary electrophoresis data was processed using Attagraph software (Attagene).
For `CC(=O)C(F)(F)C(F)(F)F`, the outcome was “inactive”. `O=[N+]([O-])c1ccccc1O` was tested, and the outcome was “inactive”. With `Nc1c(Oc2ccccc2)cc(O)c2c1C(=O)c1ccccc1C2=O` the outcome was “inactive”. With `O=NN1CCCCCCC1` the outcome was “inactive”. In the case of `O=S1(=O)OC(c2cc(Br)c(O)c(Br)c2)(c2cc(Br)c(O)c(Br)c2)c2ccccc21`, the outcome is reported as “inactive”. For `CC(C)(C)c1ccccc1O`, the AC50 was 165 µM (active). For `C=CC(=O)NC(C)(C)CC(C)=O`, the outcome was “inactive”. `CN(N=O)C(N)=O` was tested, and the outcome was “inactive”. For `C=C(C)C(=O)OCCCCOC(=O)C(=C)C`, the outcome was “inactive”. In the case of `N#CCC#N`, the outcome is reported as “inactive”. In the case of `CC(C)(COCC1CO1)COCC1CO1` (stereo not given), the outcome is reported as “inactive”. For `N#Cc1ccccc1N`, the outcome was “inactive”. With `CCOC(=O)OC1=C(c2cc(C)ccc2C)C(=O)NC12CCC(OC)CC2` (stereo not given) the outcome was “inactive”. For `Brc1ccc(Oc2c(Br)cc(Br)cc2Br)c(Br)c1`, the outcome was “inactive”. In the case of `CCOc1cc(C=O)ccc1O`, the outcome is reported as “inactive”. In the case of `Cc1ccccc1OP(=O)(Oc1ccccc1)Oc1ccccc1`, the outcome is reported as “inactive”. With `CC(F)(F)CC(F)(F)F` the outcome was “inactive”. With `C=C(C)[C@@H]1CC=C(C=O)CC1` the outcome was “inactive”. In the case of `O=S(=O)(F)C(F)(F)C(F)(F)C(F)(F)C(F)(F)F`, the outcome is reported as “inactive”. With `Nc1cccnc1` the outcome was “inactive”. With `N#Cc1ccc(Cl)cc1` the outcome was “inactive”. For `Cc1cccc(N=Nc2ccc(N(C)C)cc2)c1`, the outcome was “inactive”. For `CCCCOC(C)=O`, the outcome was “inactive”. In the case of `CCCCCCCCBr`, the outcome is reported as “inactive”. With `ClCCN1CCOCC1` the outcome was “inactive”. For `OC[P+](CO)(CO)CO`, the outcome was “inactive”. In the case of `CN(N=O)c1ccc([N+](=O)[O-])cc1`, the outcome is reported as “inactive”. With `C=CC(=O)OCC(COC(=O)C=C)(COC(=O)C=C)COC(=O)C=C` the AC50 was 8.18 µM (active). For `CCCCCCCCCCCCOS(=O)(=O)O`, the outcome was “inactive”. With `COCC(=O)N(c1c(C)cccc1C)[C@H](C)C(=O)OC` the outcome was “inactive”. With `Clc1cnc(Oc2ccc(Oc3ncc(Cl)cc3Cl)cc2)c(Cl)c1` the outcome was “inactive”. With `O=[N+]([O-])c1c2ccccc2cc2ccccc12` the outcome was “inactive”. `OCC(c1ccc(Cl)cc1)c1ccc(Cl)cc1` was tested, and the outcome was “inactive”. `CCOP(=O)(OCC)OC(=CCl)c1ccc(Cl)cc1Cl` was tested, and the outcome was “inactive”. With `O=C(O)C1(c2ccc3c(c2)OC[C@H](Cc2ccc(-c4ccccc4)cc2)[C@H]3O)CCCC1` the outcome was “inactive”. In the case of `Cc1ccc(CCl)cc1`, the outcome is reported as “inactive”. For `NC(=O)CCl`, the outcome was “inactive”. In the case of `CCOP(=O)(OCC)SCCSCC`, the outcome is reported as “inactive”. `O=S(=O)(Oc1ccc(Cl)cc1)c1ccc(Cl)cc1` was tested, and the outcome was “inactive”. `c1cc[c]([Sb]([c]2ccccc2)[c]2ccccc2)cc1` was tested, and the outcome was “inactive”.
